PubChem BioAssay AID743262 (National Center for Advancing Translational Sciences (NCATS), 2014)
Where “and” joins values, the source holds several entries; their conditions need not be identical. Equal entries are not always repeated. In all, about 1,300 compounds went through this assay and about 25 (2%) were called active. Not shown: some 9% with an inconclusive outcome. Calls come from the whole dose curve; as a rule, active = well fitted activation curve with a large enough effect; inconclusive = small, poorly fitted or top-dose-only effect; inactive = flat fitted curve, though single readings scatter. The list comes from a sample in which actives are over-represented; it also holds similar structures and randomly drawn compounds.

Target: Glucagon-like peptide 1 receptor (Homo sapiens) (UniProt P43220)
Sequence (P43220 whole entry, looked up): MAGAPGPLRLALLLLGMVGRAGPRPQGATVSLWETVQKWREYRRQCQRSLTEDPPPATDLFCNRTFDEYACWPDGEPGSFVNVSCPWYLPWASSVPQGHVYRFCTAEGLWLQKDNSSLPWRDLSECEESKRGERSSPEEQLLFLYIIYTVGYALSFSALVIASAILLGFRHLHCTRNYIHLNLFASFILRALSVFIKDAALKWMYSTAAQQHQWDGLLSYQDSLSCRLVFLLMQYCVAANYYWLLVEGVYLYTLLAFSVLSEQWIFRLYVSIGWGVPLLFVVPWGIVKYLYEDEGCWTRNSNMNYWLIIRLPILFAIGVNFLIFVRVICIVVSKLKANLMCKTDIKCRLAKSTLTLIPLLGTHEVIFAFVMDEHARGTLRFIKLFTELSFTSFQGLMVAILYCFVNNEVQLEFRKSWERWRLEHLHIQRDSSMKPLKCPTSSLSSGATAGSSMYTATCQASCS
Assay: qHTS of GLP-1 Receptor Agonists: Hit Validation; for activation: % of control where 0% means no effect
Details: HEK293 GLP-1R, cAMP-response luciferase, 4-6 h; series mostly up to 46.1 µM; activation: at the top concentration
Source text: The overall goal of this project was to develop a novel assay for discovering small molecule ligands for class B1 G protein-coupled receptors (GPCRs). Very few agonists (or inverse agonists) with generally weak activity for this entire group of physiologically important receptors are known to date. To establish proof-of-principle that this critical bottleneck can be overcome with a suitable screening approach, our studies focused on the class B1 receptor for glucagon-like peptide-1 (GLP-1R), a potential therapeutic target for diabetes and neurodegenerative disease. The assay was developed in a "mix and measure" format using a cell-based functional readout. Toward this goal, stably transfected HEK293 cell clones were established that co-express (i) a cAMP-responsive luciferase reporter gene, and (ii) GLP-1Rs that upon ligand interaction either stimulate (agonists) or inhibit (inverse agonists) luciferase activity. In different cell lines to be used for screening, expressed GLP-1Rs are specifically optimized for high sensitivity detection of either weak agonists (hypersensitive receptor) or inverse agonists (constitutively active receptor mutant). In addition, control cell lines were developed that express either the cAMP-responsive reporter gene without recombinant GLP-1Rs (enabling initial exclusion of GLP-1R independent effects of candidate probes), or the reporter gene together with wild type GLP-1Rs (for confirmation of probe activity at this receptor), or the reporter gene in combination with the constitutively active orphan receptor GPR119 (enabling initial exclusion of GLP-1R independent inhibitory effects of candidate inverse agonists). To that end, this assay was optimized for 1536-well format and screened against the MLSMR. NIH Molecular Libraries Probe Production Network [MLPCN] NIH Chemical Genomics Center [NCGC] Grant: NS064851 PI Name: Martin Beinborn, Tufts Medical Center
In a white solid 1536-well plate, 6 uL of cells are dispensed in DMEM without phenol red, 10% Nu serum, and 1% pen-strep medium. The plates are then incubated for 12 hours at 37 deg C at 5% CO2 before 23 nL of compounds are added. After a 4-6 hr incubation at37 deg C and 5% CO2, 3 uL of detection reagent are added and after a 12 min incubation at RT, a luminescent read is obtained on the ViewLux.
Potency is the fitted concentration of half-maximal effect.

activation, inactive:
COc1cc2c(cc1OC)C(C)N(C(=O)C1COc3ccccc3O1)CC2 (configuration not stated) 1.66%
CCOC(=O)c1cc(NC(=O)c2cccnc2)cc(C(=O)OCC)c1 0.228%
CC(=O)c1cc(C#N)c(SCC(=O)OC(C)(C)C)nc1C 4.82%
Cc1ccc(CNCCCSc2ncccn2)cc1 17.6%
OC(c1ccccc1)c1nc(-c2ccccc2)cs1 (configuration not stated) -0.205%
CCOC(=O)c1c(C)[nH]c(C)c1C(=O)COC(=O)c1sccc1C 0.504%
NS(=O)(=O)c1cccc(NC(=O)Nc2ccccc2)c1 -0.735%
Cc1cccc(OCCNc2cc(N3CCOCC3)ccc2[N+](=O)[O-])c1 12.5%
Cc1nc2cc(-c3cccc(F)c3)nn2c(N2CCN(C(=O)c3ccco3)CC2)c1C 16.2%
c1ccc(Cn2nnc3c(N4CCC5(CC4)OCCO5)ncnc32)cc1 -0.288%
COc1ccc(S(=O)(=O)N(C)C)cc1NC(=O)c1ccc(OCC(=O)N2CCOCC2)c(OC)c1 0.301%
COC(=O)c1ccc(OCC2c3cc(OC)c(OC)cc3CCN2C(C)=O)cc1 (configuration not stated) 9.94%
CCOc1ncccc1C(=O)OCc1ccc(C(=O)OC)o1 3.21%
CCOC(=O)c1cn(-c2ccccc2)nc1-c1ccncc1 2.6%
CCOc1ccc(Oc2c(/C=N/NC(N)=O)c(C)nn2-c2ccccc2)cc1 16%
O=CNc1cc(-c2ccccc2)cn2c(-c3ccc(F)c(Cl)c3)cnc12 28%
Cc1cccc(C(=O)N2CCC[C@H]2C(=O)N2CCC[C@H]2C(=O)NCc2ccncc2)c1 -0.462%
COc1cccc(Cn2c(N)c(C#N)c3nc4ccccc4nc32)c1OC 7.89%
CCn1nc(NC(=O)c2ccco2)c2cc3cc(C)ccc3nc21 0.893%
COc1cccc(C(C)(O)c2nc(-c3ccc(OC)c(OC)c3)cs2)c1 (configuration not stated) 12%
COc1ccccc1Nc1cc(C(=O)NCc2cccnc2)c2ccccc2n1 1.83%
CC(CCc1ccco1)NC(=O)c1cccc2c1C(=O)N(C1CCCCC1)C2 (configuration not stated) 6.34%
COc1cc(C#Cc2ccc3cc(CCO)oc(=O)c3c2)cc(OC)c1 29.7%
COc1ccc(NC(C)=O)cc1S(=O)(=O)Nc1ccc2c(c1)OCCO2 -0.925%
COCCN(Cc1ccccc1)C(=O)c1cc(-c2ccc(OC)c(OC)c2)nc2ccccc12 23.1%
COc1cccc(C2=CC(=O)C[C@H](c3ccc(OC)c(OC)c3)C2)c1 7.19%
CC(=O)c1cccc(Nc2nc(=O)c3cccnc3s2)c1 3.72%
COc1ccc(C2=Nn3c(nnc3-c3ccccn3)SC2)cc1OC 29.2%
CCOC(=O)c1nnn(-c2nonc2N)c1-c1cccs1 -0.622%
CCOc1ccc(C(C)=O)cc1COC(=O)CCc1cc(OC)c(OC)c(OC)c1 1.66%
CCC(C)Nc1nc(N)c([N+](=O)[O-])c(Nc2ccccc2OC)n1 (configuration not stated) 25.2%
COc1ccc(CNC(=O)c2cccc3c(-c4cnn(C)c4)coc23)cc1OC 18.7%
O=c1ccc2ccc(OCCOc3cccc(Cl)c3)cc2o1 6.88%
CC(C)n1nnnc1SCC(=O)N1N=C(c2cccs2)CC1c1cccs1 (configuration not stated) -0.355%
COCCCNC(=S)N/N=C/c1ccc2ccccc2c1 2.83%
O=[N+]([O-])c1cnccc1NC1CCCCC1 3.34%
CCOc1ccc(Br)cc1S(=O)(=O)Nc1ccc(C(=O)OCC(=O)N(C)c2ccccc2)cc1 0.375%
COc1ccc(C(=O)c2cc([N+](=O)[O-])ccc2N2CCOCC2)cc1 9.91%
COc1ccc(C2=NN(C(C)=O)C(c3cccs3)C2)cc1OC (configuration not stated) 14.1%
CCOC(=O)c1c(NC(=O)COC)sc(C)c1C 3.9%
CCN(CC)c1nc2ccccc2nc1C(C#N)C(=O)NCCCOC (configuration not stated) 4.82%
COCCNc1nc(Nc2ccccc2Cl)c2sccc2n1 7.08%
CCN1CCN(C2=C(Cl)C(=O)N(Cc3ccccc3)C2=O)CC1 4.15%
Cc1nn(-c2ccccc2)c(Cl)c1/C=N/NC(N)=O 18.9%
COc1ccc(N/C=C/C(=O)c2ccc(OC)c(OC)c2)cc1 2.3%
CCOCCCn1c(=NC(=O)c2cccnc2)c(C(=O)OCC)cc2c(=O)n3ccccc3nc21 1.76%
O=c1[nH]nc(-c2ccc(NCCO)c([N+](=O)[O-])c2)c2ccccc12 13.2%
COc1ccc(CCN(C)C/C=C/c2ccccc2[N+](=O)[O-])cc1OC 4.02%
CSc1nnc(C)c(/C=C/Nc2ccc(F)cc2)n1 12.1%
CCOc1ccc(-c2nnc3n2N=C(c2ccc(OC)cc2)CS3)cc1 8.96%
COc1ccc(-c2cc(C(=O)N3CCCC(C(F)(F)F)C3)c3ccccc3n2)cc1OC (configuration not stated) 7.08%
CCOC(=O)C1=C(COC(=O)c2cc(S(=O)(=O)N3CCOCC3)ccc2F)NC(=O)NC1C (configuration not stated) 20.7%
CCOC(=O)/C(C#N)=C/Nc1cc(OC)ccc1OC 2.12%
CCOC(=O)c1c(C)c(C(=O)N2CCCCCC2)c(C)n1C 2.73%
COc1cc2c(cc1OC)/C(=C/C(=O)c1ccccc1)NCC2 26.6%
COc1ccc(C2=Nn3c(nnc3-c3ccco3)SC2)cc1 7.18%
COc1ccc(C2CC(c3ccc(OC)c(OC)c3)=NN2C(=O)c2ccccc2)cc1 (configuration not stated) 28%
COc1cccc(C2CC(=O)Nc3cc(OC)c(OC)c(OC)c32)c1OC (configuration not stated) 0.189%
COC(=O)c1sc(NC(=O)CSc2nc3cccnc3n2C2CCCCC2)nc1C 2.81%
COc1ccc(Cn2c(SCC#N)nc3ccc(N4CCOCC4)cc3c2=O)cc1 19.6%
O=c1c2c3c(sc2nc(NCCO)n1Cc1ccco1)CCCCC3 6.54%
C=CCn1c2ccccc2c(=O)c2cc(C#CC3(O)CCCCC3)ccc21 19.5%
COc1ccc(-c2cc(NC=O)c3ncc(-c4ccc(C(C)=O)cc4)n3c2)cc1OC 25.4%
O=C(NCc1ccco1)c1cccc2c(-c3ccc(F)c(F)c3)coc12 15.6%
COc1ccc(Cc2noc(-c3ccc(OC)c(OC)c3)n2)cc1OC 7.14%
CCOC(=O)c1c(NC2OC(=O)c3c2ccc(OC)c3OC)sc(C(=O)OC(C)(C)C)c1C (configuration not stated) 10.4%
ClCCn1cnc2c(SCc3ccccc3)ncnc21 10.5%
COc1ccc(C)cc1N(C(=O)c1snc(C(N)=O)c1N)C(C(=O)NC1CCCCC1)c1ccc(C)o1 (configuration not stated) -0.356%
COc1cccc(Nc2nc(N)c([N+](=O)[O-])c(NCc3ccco3)n2)c1 21.8%
COc1ccc([N+](=O)[O-])cc1NS(=O)(=O)c1cc(C(=O)N2CCN(C)CC2)ccc1OC 2.19%
COc1ccc(CC(=O)OCC(=O)N2c3ccccc3CC2C)cc1OC (configuration not stated) -0.291%
CCN(CC)S(=O)(=O)c1cc(NC(=O)c2ccccc2OCc2c(C)noc2C)ccc1C 1.93%
OCCNc1nc(-c2ccccc2)c2cc(Cl)ccc2n1 15.5%
C=CCSc1nc2c(c(=O)[nH]c(=O)n2C)n1CC 6.88%
CC1Cc2cc(S(=O)(=O)N3CCCC(C(=O)N4CCCCC4)C3)ccc2N1C(=O)C1CC1 (configuration not stated) 10.9%
COc1cccc(OCCNc2cc(N3CCOCC3)ccc2[N+](=O)[O-])c1 23%
c1cc2c(cc1C1=Nn3c(nnc3C3CCCCC3)SC1)OCO2 18.3%
CCOC(=O)c1c(NC(=O)Cc2ccccc2)sc2c1CCN(CC)C2 1.77%
Cc1cc(C)c2c(N)c(C(=O)NCC3CCCCC3)sc2n1 4.29%
COc1ccc(-c2cnc3c(NC=O)cc(-c4ccc(C(=O)N5CCOCC5)cc4)cn23)cc1OC 22.4%
COc1ccc(OC)c(/C=N/n2c(-c3n[nH]c4c3CCC4)n[nH]c2=S)c1 -1.33%
CCCc1cc(-c2ccc(O)c(OCC)c2)c(C#N)c(N)n1 10.5%
CCOC(=O)n1c(=O)n(Cc2ccccc2Cl)c2ccccc21 3.3%
N#C/C(=C\c1ccc(N2CCOCC2)c([N+](=O)[O-])c1)c1nc2ccccc2[nH]1 4.71%
COc1ccc(N(CC(=O)N/N=C/c2ccc(OC)c(OC)c2)S(=O)(=O)c2ccccc2)cc1 22.5%
CCOC(=O)CN1C(=O)S/C(=C/c2ccc(OCc3ccc(C(=O)O)cc3)cc2)C1=O -1.18%
CC(=O)Nc1ccc(NC(=O)c2cc(C3CC3)nc3c2cnn3C(C)C)cc1 2.18%
Cc1ccc(NC(=O)COc2ccc(CCO)cc2-n2nc3ccccc3n2)cc1C 27.2%
Fc1ccccc1COc1ccc(Br)cc1CNCc1cccnc1 0.917%
COc1ccc(C2=Nn3c(nnc3-c3ccccc3)SC2)cc1OC 19.1%
COc1cccc(-c2cnc3c(NC(C)=O)cc(-c4ccc(OC)c(OC)c4)cn23)c1 24.3%
N#Cc1c(NCCCO)nc(-c2ccccc2)c2c1CCCC2 10.7%
O=C(Cn1nc(-c2ccc(N3CCOCC3)c([N+](=O)[O-])c2)c2ccccc2c1=O)N1CCCCC1 20.3%
CC(=NNC(=S)Nc1ccc(C)cc1)c1ccccn1 24.4%
COCc1cccc(-c2csc(C(C)(O)c3cccc(F)c3)n2)c1 (configuration not stated) 0.448%
CCSc1cc(C)nc2c(-c3ccccc3)c(C)nn12 4.39%
COC(=O)[C@@H]1CCCN1C(=O)c1cc(COc2cccc3cccnc23)on1 -0.35%
CCCCCCSC1=C(C#N)C(c2ccc(O)cc2)CC(=O)N1 (configuration not stated) -0.367%
C#CCOc1ccc2c3c(c(=O)oc2c1)CCCC3 10.1%

Potency, active:
COc1cc(-c2cnc3c(NC=O)cc(-c4ccccc4Cl)cn23)cc(OC)c1OC 5.8 µM
COc1ccc(-c2cc(NC=O)c3ncc(-c4ccc(OC)c(OC)c4)n3c2)cc1 18.4 µM
COc1ccc(CN(C)Cc2nc(Cc3ccccc3Cl)no2)cc1OC 16.4 µM
COc1ccc(C(=O)COC(=O)c2cc([N+](=O)[O-])ccc2N2CCOCC2)c(OC)c1 20.6 µM
COc1ccc(C2=Nn3c(nnc3C3CCCCC3)SC2)cc1OC 8.2 µM
C=C[C@@]1(C)CC(=O)[C@]2(O)[C@@]3(C)[C@@H](O)CCC(C)(C)[C@@H]3[C@H](O)[C@H](OC(C)=O)[C@@]2(C)O1 2 µM and 1.84 µM
C=C[C@@]1(C)CC(=O)[C@]2(O)[C@@]3(C)[C@@H](O)CCC(C)(C)[C@@H]3[C@H](OC(C)=O)[C@H](O)[C@@]2(C)O1 9.2 µM
COc1ccc(OC)c(-c2nnc3n2N=C(c2ccc(OC)c(OC)c2)CS3)c1 1.64 µM
